Data taken from PubChem BioAssay (NCI).
The panel holds about 83,000 compounds, 20% with a hit somewhere; the sample as a whole holds those more often.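 Compound tested at a single concentration for 48 hours in 96-well plates; a percent growth value below 10 was scored as active.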 Unmarked numbers belong to inactive results. Active and inactive are the calls of the source.

tested on: MCF7 breast; experiment: NCI-60 one-dose screen, 48 h (100 = growth as untreated, 0 = no growth, -100 = all killed); details: 10 µM

Compound | growth
O=C(/C=C/c1ccc(Cl)cc1)c1nc2ccccc2n1Cc1ccc(F)cc1 | 9.25% (active)
CC1=C(CCC=O)C2=C(C)C3(CC3)[C@@](C)(O)C(=O)C2=C1 | -44.2% (active)
O=C(NC([Se])=NC1CCCCC1)c1ccc2c(c1)OCO2 | 81.6%
C[C@H]1[C@H](OC(=O)CCC(=O)N(CCCc2cn(-c3ccc(C#N)cc3)nn2)CCNc2ccnc3cc(Cl)ccc23)O[C@@H]2OC3(C)CC[C@H]4[C@H](C)CC[C@@H]1[C@@]24OO3 | -28% (active)
C[C@H]1[C@@H](Oc2ccc(-c3cn(-c4ccnc5cc(Cl)ccc45)nn3)cc2)O[C@@H]2OC3(C)CC[C@H]4[C@H](C)CC[C@@H]1[C@@]24OO3 | 19.3%
COc1ccc(/C=C/C(=O)c2nc3ccccc3n2Cc2ccc(Br)cc2)cc1 | 9.99% (active)
COC(=O)CCn1c(-c2ccc(-n3cc(-c4ccc(O[C@H]5O[C@@H]6OC7(C)CC[C@H]8[C@H](C)CC[C@@H]([C@H]5C)[C@@]68OO7)cc4)nn3)cc2)nc2ccccc21 | 11.1%
C[C@H]1[C@H](OC(=O)CCC(=O)N(CCCc2cn(-c3ccc([N+](=O)[O-])cc3)nn2)CCNc2ccnc3cc(Cl)ccc23)O[C@@H]2OC3(C)CC[C@H]4[C@H](C)CC[C@@H]1[C@@]24OO3 | 10.4%
